Screening data as filed in PubChem BioAssay.
Gal4-VP16 FLuc: VP16 counterscreen qHTS for inhibitors of ROR gamma transcriptional activity. Drosophila S2 Gal4-VP16 UAS-luciferase, luminescence, 20 h. hit rate 3.5% among 310,000. Potency, µM (series often up to 53.6 µM), for the others: at the highest dose activity, negative = inhibition, most hits filed as inhibitors;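 also: Gal4-VP16 expression switched on by copper sulfate through the metallothionein promoter; % is scaled to controls: 0 for no effect and ±100 for the full control effect; nearly all actives have a fitted effect of over 50% in size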
Chronic BCR inh: qHTS Assay to Find Inhibitors of Chronic Active B-Cell Receptor Signaling. Potency, µM (doses to about 46.1 µM), inactives show at the top dose activity change, negative = inhibition, actives largely listed as inhibitors. ABC-DLBCL IkBa-CBG/CBR reporter, luminescence ratio, 4 h. hit rate 0.05% among 340,000; active = well fitted inhibition curve with a large enough effect in the signal ratio, with a control signal flat, not every such curve was filed as active; inconclusive = small, poorly fitted or top-dose-only effect, or effect the other way, or a change in a side signal; the % refers to the signal ratio;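 also: plate controls were basal doxycycline-induced cells for no effect and cells given 10 µM MG132 for full effect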
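Doxycycline induced both beetle luciferases in TMD8 lymphoma cells; IKK-driven degradation limits the IkappaBalpha-fused green signal, while red luminescence normalises for cell number and nonspecific effects. Compounds tested up to 46 uM, 4 hrs.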
Mito fusion yeast: qHTS Assay for Small Molecule Inhibitors of Mitochondrial Division or Activators of Mitochondrial Fusion; S. cerevisiae fusion-defective mutant growth rescue, CellTiterGlo 48 h; Potency, µM (series often up to 46.1 µM), without a hit: at the highest dose growth rescue (activation), usual class: activators; hit rate 0.23% among 320,000; also: % of control where 0% means no effect; nearly all actives have a fitted effect of over 45% in size
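Yeast fusion mutant, YPEG (non-fermentable carbon), compound, 48 h at 37C non-permissive; CellTiterGlo added, 10 min RT, luminescence read. Rescued growth = division inhibition.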
Integrin act MD: qHTS for Activators of Integrin-Mediated Alleviation for Muscular Dystrophy; alpha7betagal myoblasts, beta-gal FDG fluorescence, 48 h; Potency, µM (top dose mostly 38.3 µM), without a hit: at the top dose activation, usual class: activators; hit rate 0.064% among 350,000;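 also: 100% = response of the positive control SU9516; nearly all actives have a fitted effect of over 60% in size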
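alpha7betagal+/- myoblasts (passage 13, 250/well) treated 48 h at 37C with compounds at 1:260 dilution of DMSO stock. Lysed, then beta-galactosidase activity read as FDG fluorescence (ex 480/em 540) after 30 min, with pre-read for autofluorescence.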
RORgamma inh: qHTS for inhibitors of ROR gamma transcriptional activity; Nuclear receptor ROR-gamma (Mus musculus), P51450; Drosophila S2 Gal4-RORgamma UAS-luciferase reporter, 20 h; Potency, µM (doses to about 53.6 µM), for the others: at the highest dose activity change, negative = inhibition, most hits filed as inhibitors; hit rate 5.4% among 310,000; AID 2551, 2010; also: % is scaled to controls: 0 for no effect and ±100 for the full control effect; nearly all actives have a fitted effect of over 60% in size
Target sequence (P51450 whole entry, looked up, the tested form may be a part): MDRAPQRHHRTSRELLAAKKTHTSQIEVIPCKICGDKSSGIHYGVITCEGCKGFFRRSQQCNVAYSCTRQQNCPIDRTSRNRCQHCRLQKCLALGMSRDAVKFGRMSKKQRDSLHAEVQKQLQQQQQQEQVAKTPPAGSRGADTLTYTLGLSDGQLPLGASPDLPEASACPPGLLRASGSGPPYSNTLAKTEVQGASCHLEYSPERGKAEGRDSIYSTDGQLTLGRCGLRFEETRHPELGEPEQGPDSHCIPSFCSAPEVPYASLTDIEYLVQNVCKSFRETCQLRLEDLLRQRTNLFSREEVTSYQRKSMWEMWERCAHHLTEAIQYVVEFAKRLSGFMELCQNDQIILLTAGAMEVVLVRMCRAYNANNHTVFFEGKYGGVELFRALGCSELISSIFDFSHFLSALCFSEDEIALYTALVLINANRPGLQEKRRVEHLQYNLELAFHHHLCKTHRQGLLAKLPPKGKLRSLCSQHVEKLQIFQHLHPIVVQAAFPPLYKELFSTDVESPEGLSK
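Drosophila S2 cells stably expressing Gal4-DBD/mouse RORγ fusion under metallothionein promoter plus UAS-luciferase; compound 1 h, then 700 uM CuSO4 induction for 20 h at ambient temperature; inhibition read as reduced luminescence.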
uPA surface inh: qHTS for Inhibitors of Cell Surface uPA Generation. cell surface uPA generation assay, qHTS. Potency, µM (titrated, usually from 38.3 µM), for the others: top-dose activity change, negative = inhibition, hits mostly inhibitors. hit rate 0.31% among 330,000; active = well fitted inhibition curve with a large enough effect; inconclusive = small, poorly fitted or top-dose-only effect; inactive = no such curve, though single readings can be large or run the other way; tested in mouse RAW 264.7 cells; also: % is scaled to controls: 0 for no effect and ±100 for the full control effect; nearly all actives have a fitted effect of over 55% in size
* marks the source's active call; other numbers are inactive results; ? = inconclusive; · = not tested or not shown; ! = a repeat was not active; [ ] = dose if it differs, or a comment. Only some compounds are listed: those with a hit (about 5.5% of all), similar ones and a draw of the others. Unless noted, calls follow the shape of the dose curve; as a rule, active = well fitted curve in the direction sought with a large enough effect; inconclusive = small, poorly fitted or top-dose-only effect, or another doubt; inactive = no such curve, though single readings can be large; an effect the other way counts as inactive or inconclusive. Potency is read from the fitted curve at half-maximal effect.

SMILES | Gal4-VP16 FLuc | Chronic BCR inh | Mito fusion yeast | Integrin act MD | RORgamma inh | uPA surface inh
Cc1nnc(NC(=O)CSC2CCCCC2)s1 | -20% | 8% | -12% | -12% | 22µM* | 3%
CNC(=S)N/N=C/c1c(Cl)cccc1Cl | 6.3µM* | ? | -7% | 9% | 3.2µM* | -13%
Clc1ccc(-c2nc3sccn3c2/C=N/OCc2ccc(Cl)c(Cl)c2)cc1 | -9% | · | · | · | 20% | ·
O=C(NC(=S)Nc1ccccc1Cl)C1CC1 | 11µM* | ? | -7% | -18% | ? | -30%
Cc1ccc(S(=O)(=O)N2CCC(C(=O)Nc3ccccc3N3CCCC3)CC2)cc1C | · | -7% | -1% | -2% | · | 0%
N#Cc1ccc(C2=NC(C(F)(F)F)(C(F)(F)F)c3c(n(Cc4ccco4)c(=O)[nH]c3=O)N2)cc1 | ? | ? | -1% | 13% | 13µM* | -1%
CCN(CC)c1ccc(/C=N/NC(=O)C(O)(c2ccccc2)c2ccccc2)o1 | 4µM* | ? | -2% | · | 5.6µM* | ·
O=C(O)C(Cc1ccc(Cl)cc1)Sc1nc2ccccc2[nH]1 (stereo not given) | -1% | ? | -2% | -16% | -2% | 3%
CC(NC(=O)c1ccc(-c2ccccc2)cc1)C(c1ccccc1)N1CCOCC1 (stereo not given) | · | 1% | 26% | 35% | · | ?
N#CCC(=O)NNC(=S)Nc1ccccc1C(F)(F)F | ? | 5% | 0% | -23% | 11µM* | 5%
CCOC(=O)CN1NC2(CCC(C)CC2)NC1=S (stereo not given) | ? | 20% | 0% | -50% | ? | -2%
Cc1cc(OCC(=O)Nc2ccncc2)ccc1[N+](=O)[O-] | ? | 1% | -7% | 5% | 5µM* | -6%
O=C(Cn1nnc(-c2ccccc2Cl)n1)N/N=C/c1ccc(-c2cccc(Cl)c2)o1 | 6.3µM* | -16% | -3% | 18% | 7.1µM* | 9%
C=C(C)C(=O)OC1(C(F)(F)F)Oc2cc(C)ccc2NC1=O (stereo not given) | ? | ? | -1% | -9% | 14µM* | -12%
COCCNC(=O)Cc1c(C)c2c(cc(C)c3c(C)coc32)oc1=O | -1% | ? | -4% | 8% | -25% | 8%
CC=C1COC(C(=O)NCCOCCO)(C(F)(F)F)C=C1C=C(C)C (stereo not given) | -10% | · | · | · | -25% | ·
COCCn1c(=O)c(-c2cccc(Cl)c2)nc2cncnc21 | 3% | · | · | · | 2% | ·
CN1CCN(CCCN2c3ccccc3Sc3ccc(C(F)(F)F)cc32)CC1 | 14µM*! | ? | -50% | -56% | ? | -3%
O=C(CCCCCNc1nc(=S)[nH]c2ccccc12)N1CCN(c2ccccn2)CC1 | ? | 1% | -4% | · | 10µM* | ·
COc1cc(/C=N/N=C2/NC(=O)C(Cc3ccc(F)cc3)S2)ccc1O (stereo not given) | ? | ? | 22% | -38% | 13µM* | -10%
O=[N+]([O-])c1cccc(CSc2nc3ccccc3[nH]2)c1 | -7% | -6% | 22% | 15% | ? | 0%
c1ccc2sc(N3CCOCC3)nc2c1 | ? | -11% | -2% | 23% | 4% | ·
CCOC(=O)c1sc(NC(=O)c2ccncc2)c(C#N)c1C | ? | ? | 11µM* | -23% | ? | -6%
Brc1ccc(COc2cccc3cccnc23)cc1 | · | · | · | -13% | · | 5%
CCN(CCCNC(=O)c1nn(C)c2c1CS(=O)(=O)c1ccccc1-2)Cc1ccccc1 | -13% | -8% | 9% | -18% | -22% | 2%
SMILES | Gal4-VP16 FLuc | Chronic BCR inh | Mito fusion yeast | Integrin act MD | RORgamma inh | uPA surface inh
O=C(O)c1ccc(CN2C(=O)CSC2=S)cc1 | ? | 4% | -15% | -16% | 10µM* | -3%
S=C(NCCc1ccccc1)N1CCN(C(c2ccccc2)c2ccccc2)CC1 | ? | 0% | 6% | 0% | 10µM* | 4%
O=C(NCCN1C(=O)S/C(=C\c2ccc(OC(F)F)cc2)C1=O)C1=COCCO1 | · | ? | 14% | -6% | · | -11%
Cc1ccc2cc(/C=N/NC(=O)c3ccc(F)cc3)c(Cl)nc2c1 | 7% | -16% | 13% | 6% | -20% | 1%
CCOC(=O)c1sc(NC(=O)CC(C)c2ccccc2)nc1C (stereo not given) | -11% | ? | 6% | -25% | 17% | -13%
S=c1[nH]nc(CCc2ccccc2)n1Cc1ccccc1 | 5µM* | 1% | -5% | 5% | 2.2µM* | -5%
COC(=O)C1=CC(C(=O)c2cccs2)=NN(c2ccc(OC)cc2)C1C(=O)OC (stereo not given) | -8% | -5% | 18µM* | -1% | 27% | -4%
O=C(NN=C1CCCCCC1)c1ccncc1 | 4% | -20% | -1% | -22% | -17% | 1%
CCOC(=O)N1CCc2c(sc(NCc3cc(OC)c(OC)cc3OC)c2C(=O)Nc2ccc(OCC)cc2)C1 | · | 8% | · | · | · | ·
O=C1C2C3C=CC(O3)C2C(=O)N1N=Cc1ccc2c(c1)OCO2 (stereo not given) | · | · | · | 3% | · | 2%
O=C(N/N=C/c1ccc[nH]1)c1ccccc1OCc1ccccc1Cl | ? | -2% | 5% | 5% | 10µM* | 3%
COc1cc(C(=O)N/N=C(\C)c2ccccn2)cc(OC)c1OC | -7% | ? | -1% | -7% | 7% | -2%
CC(C)Oc1ccc(S(=O)(=O)N2CCOCC2)cc1NC(=O)c1cccc(S(=O)(=O)N2CCCC2)c1 | · | · | · | -16% | · | -7%
CC(=O)SC(C[N+](=O)[O-])c1cn(C(C)=O)c2ccccc12 (stereo not given) | ? | ? | -12% | -42% | 11µM* | -1%
Cc1cnc(NC(=O)CSc2nnc(COc3c(C)cccc3C)o2)s1 | ? | 1% | 0% | 9% | 11µM* | 17%
CC(=O)Nc1ccc(NC(=O)c2nc(S(=O)(=O)Cc3cccc(C)c3)ncc2Cl)cc1 | 5µM* | ? | -6% | -73% | 6.3µM* | -4%
O=C(N/N=C/c1ccccn1)c1cc(-c2ccccc2Cl)n[nH]1 | -3%[10 µM] | ? | 14% | 0% | 16µM* | -22%
COc1ccc(-c2cc(-c3cc(OC)ccc3O)[nH]n2)cc1 | ? | ? | 5% | 16% | ? | 5%
Cc1ccc(SCCNC(=O)/C=C/c2ccc([N+](=O)[O-])cc2)cc1 | -11% | -12% | 16µM* | -8% | 16%[10 µM] | 4%
COc1ccc2o/c(=N\O)c(C(=O)Nc3ccccc3OC)cc2c1 | ? | ? | -2% | -26% | 2.8µM* | 8%
